Laboratory results reported in PubChem BioAssay AID602156 (GNF / Scripps Winzeler lab, 2011).
Among all 5,700 compounds or so, about 280 (4.9%) were called active. How the calls were made is not given here. The list is a sample of the results.

Experiment: Plasmodium liver-stage growth inhibition, dose response, imaging, Malaria Box, P. yoelii, HepG2-A16-CD81EGFP (AID 602156)
Details: P. yoelii liver stage in HepG2-A16-CD81EGFP

outcome, inactive:
CC(C)(C)CC(=O)NCCCCNc1ccnc2cc(Cl)ccc12, O=C(Nc1ccc(-c2nc3ccccc3[nH]2)cc1)c1cccc(C(=O)Nc2ccc(-c3nc4ccccc4[nH]3)cc2)n1, O=C(Nc1ccc(-c2nc3ccccc3[nH]2)cc1)c1ccc(-c2cccc([N+](=O)[O-])c2)o1, CCc1ccccc1N(CC(=O)NC1CCCCC1)C(=O)CCC(=O)Nc1ccccn1, Oc1ccc(-c2ccccc2)cc1CNC1CCCCC1, CCOC(=O)c1c(C)[nH]c(C)c1S(=O)(=O)N1CCCC(C(=O)N2CCN(c3cccc(C)c3C)CC2)C1 (stereo not given), CC1CN(C(=O)C(Cc2c[nH]c3ccccc23)NC(=O)CCl)CCN1C(=O)Nc1ccccc1 (stereo not given), Cc1ccc(C=Cc2ccc3ccccc3[n+]2C)cc1, COc1ccc(-c2c[n+](CC(=O)c3ccccc3)c3n2CCC3)cc1, COc1ccc(OC)c(-c2ccc(O)c(CNCC(C)c3ccccc3)c2)c1 (stereo not given), Fc1cc(F)c(C2SCCN2C(=S)Nc2cccc(C(F)(F)F)c2)c(F)c1 (stereo not given), COc1cccc2cc(C(=O)Nc3cccc(C(F)(F)F)c3)c(=O)oc12, CC(C)(C)CC(C)(C)Nc1c(-c2ccccc2OC(=O)c2cccc(Br)c2)nc2ccccn12, COc1ccccc1C=CC1=NC(=Cc2ccc(SC)cc2)C(=O)O1, O=C(Cn1cc([N+](=O)[O-])nc1[N+](=O)[O-])N1CCN(c2ccc(F)cc2)CC1, CCOc1ccc(C=C2SC(=Nc3ccccc3)NC2=O)cc1OC, CCOC(=O)C1CCN(C(=O)CN2C(=O)c3ccccc3C2c2c[nH]c3ccccc23)CC1 (stereo not given), N#CC(=Cn1cc(Cc2ccc(Cl)cc2Cl)c2ccccc21)c1nn(CCO)c(N)c1C#N, Cc1nnc2sc(SCc3ccc([N+](=O)[O-])cc3)nn2c1=O, CC1CCN(S(=O)(=O)c2ccc(C(=O)NCc3ccco3)cc2)CC1, CCN1CCCC1CNc1ncnc2c1[nH]c1ccc(C)cc12 (stereo not given), c1ccc(CCCNc2ccnc3cc4ccccc4cc23)cc1, COCCn1c(SCC(=O)c2ccc(C)cc2C)nnc1-c1ccco1, CCN(CC)CCNc1ncnc2c1[nH]c1ccc(Br)cc12, CC(C)CNC(=O)c1cnc(NCCCN2CCCC2)nc1NCC1CCCCC1, CC[n+]1c(/C=C2\Sc3oc4ccccc4c3N2C)ccc2cc(C)ccc21, c1ccc(Nc2nc(NCC3CCCO3)c3ccccc3n2)cc1 (stereo not given), COc1ccccc1N1C(=N)SC(=Cc2ccc(OCc3ccccc3F)cc2)C1=O, CC[N+](CC)=c1scc(-c2ccc([N+](=O)[O-])cc2)s1, COc1cc(C(=O)NCCc2cc3ccccc3[nH]2)ccc1OC1CCN(CC(c2ccccc2)c2ccccc2)CC1, O=C(NCCCCCCCCCCNC(=O)Nc1ccc(C2=NCCCN2)cc1)Nc1ccc(C2=NCCCN2)cc1, COc1ccc(-c2csc3nc(COc4cccc(C)c4)nn23)c(O)c1, CCCCN(C)C(=O)CSc1nc(NCc2ccccc2)c2ccccc2n1, Cc1ccc(N=C2SC(=Cc3c(Cl)cccc3Cl)C(=O)N2c2ccc(C)c(C)c2)cc1C, CCCCCCC(=O)Oc1ccccc1-c1nc2ccccn2c1NC(C)(C)CC(C)(C)C, CN(CCCNc1ccnc2cc(Cl)ccc12)C(=O)c1ccc(Cl)c(Cl)c1, Cc1c(Cl)cccc1NC(=O)C1C(C(=O)O)C2C=CC1C21CC1 (stereo not given), CCCCCCN(C(=O)c1ccccc1)C(CC)c1nc2ccccc2c(=O)n1-c1ccccc1OC (stereo not given), CCCCCN(C(=O)c1ccc(Br)cc1)C(CC)c1nc2ccccc2c(=O)n1-c1ccccc1OC (stereo not given), O=c1c2c(nc3cc(-c4ccc(Cl)cc4)[nH]n13)CCCC2, O=c1c2c(nc3cc(-c4ccc(-c5ccccc5)cc4)[nH]n13)CCCC2, Cc1cccc(OCC(=O)Nc2cccc(NC(=O)COc3cccc(C)c3)n2)c1, CCc1ccc(C(C)=NNc2nc(-c3ccccc3)cc(=O)[nH]2)cc1, Cc1cccc(NS(=O)(=O)c2ccc3[nH]c(=O)ccc3c2)c1C, COc1cc(/C=C(\C#N)c2nc3ccccc3[nH]2)ccc1OCc1ccc(C)cc1, Clc1ccc(Nc2nc(Nc3ccc(Cl)cc3)c3ccccc3n2)cc1, CCc1ccc(-n2c(C(CC)N(CCc3ccccc3)C(=O)c3cc(OC)cc(OC)c3)nc3ccccc3c2=O)cc1 (stereo not given), CCCCCCN(C(=O)COCc1ccccc1)C(C)c1nc2ccccc2c(=O)n1-c1cccc(Cl)c1C (stereo not given), Cc1ccc2c(c1)c(-c1ccccc1)c(-c1ccccc1)n2CC(O)CN1CCN(Cc2ccccc2)CC1 (stereo not given), CC1CC(C)CN(c2ccc([N+](=O)[O-])cc2-c2nn[nH]n2)C1 (stereo not given), COc1ccc(C=NNc2nc3ccc(Cl)cc3[nH]2)cc1OC, COc1ccc(C=C2SC(=N)N(c3ccc4c(c3)OCO4)C2=O)cc1OC, COc1ccc(C(OCC(=O)N2CCN(Cc3ccccc3)CC2)c2ccccc2)cn1 (stereo not given), O=C(Nc1ccc(C2=NCCN2)c(Cl)c1)c1cccc(C(=O)Nc2ccc(C3=NCCN3)c(Cl)c2)c1, CC1CC(C)CN(S(=O)(=O)c2ccc(C(=O)Nc3ccc(-c4nc5ccccc5o4)cc3)cc2)C1 (stereo not given), Cc1ccc2cc3c(N)c4cccc(C)c4nc3nc2c1, CCOc1ccc(Nc2[nH]c(=O)sc2C2=c3cc(Br)ccc3=NC2=O)cc1, Cc1ccc(O)c(NC(=O)c2cnn3c(C(F)(F)F)cc(-c4ccc(F)cc4)nc23)c1, O=C(C=Cc1cccnc1)C12CC3CC(CC(C3)C1)C2, O=C1NN(c2ccccc2)C(=O)C1=C1C(=O)N(Cc2cccc3ccccc23)c2ccccc21, Cc1cc2ncn(N=Cc3cccnc3)c2cc1C, CCOC(=O)c1c(C)n(-c2ccccc2)c2ccc(OC(=O)c3ccccc3NC(=O)CC)cc12, CC(C)=CCCC(C)=CCCC(C)NCCN1CCNCC1 (stereo not given), C=CCNC(=O)c1ccc2c(c1)N=CN(CCOc1ccccc1)C2, Cn1c(SCC2CCCO2)nnc1C1CCN(C/C=C/c2ccccc2)CC1 (stereo not given), Cc1cc(S(=O)(=O)N2CCN(Cc3ccccc3)CC2)ccc1-n1cnnn1, COc1ccc(S(=O)(=O)ON=C2C=C(C(C)C)C(=O)C=C2C)cc1, COc1ccc(NC(=O)C2c3ccccc3C(=O)N(CC(C)C)C2c2cccs2)cc1OC (stereo not given), COc1ccc(NC(=O)/C=C/c2ccccc2Cl)cc1, O=C1CC(c2ccccc2)CC2=C1C(c1cc(F)ccc1F)Nc1ccccc1N2 (stereo not given), CCCCC(CC)C(=O)N1CCN(C(C)c2nc3ccc(Cl)cc3c(=O)n2C)CC1 (stereo not given), CCC(NC1CCCCC1)c1nc2ccccc2c(=O)n1C (stereo not given), CCCCCCCCC(=O)N1CCN(C(CC)c2nc3ccccc3c(=O)n2C)CC1 (stereo not given), CCCCCCCCCC(=O)N1CCN(C(CC)c2nc3ccccc3c(=O)n2C)CC1 (stereo not given), CC(c1nc2ccc(Cl)cc2c(=O)n1C)N1CCN(C(=O)C(C)(C)C)CC1 (stereo not given), CC(c1nc2ccccc2c(=O)n1-c1ccc(Br)cc1)N1CCN(S(=O)(=O)c2ccc3ccccc3c2)C(C)C1 (stereo not given), COc1ccc(/C=C2\N=C(c3ccc(Cl)cc3)N(c3ccccc3)C2=O)cc1OC, O=C(NCCCNC(=O)Nc1cccc(C2=NCCN2)c1)Nc1cccc(C2=NCCN2)c1, CC(C)c1ccc(NC(=O)C=Cc2ccccc2Cl)cc1, COC(=O)c1sccc1S(=O)(=O)N1CCCC(c2[nH]ncc2-c2ccccc2)C1 (stereo not given), Cc1cccc(Nc2nc3nonc3nc2NN=Cc2cccs2)c1C, O=C(NCCC(c1ccccc1)c1ccccc1)c1cccc([N+](=O)[O-])c1, COC(=O)c1ccc(C=NNc2cc(C)nc3ccc(OC)cc23)cc1, O=S(=O)(/C=C/c1ccccc1)NCCCCNc1ccnc2cc(Cl)ccc12, CCN(CC)Cc1cc(Nc2nc3ccccc3[nH]2)cc(CN(CC)CC)c1O, CC[n+]1c(C=C2Sc3ccccc3N2C)ccc2ccc(C)cc21, O=C(CNCCc1ccccc1)NC(c1ccccc1)c1ccccc1, O=C(c1c2c(nc3ccccc13)CCC2)N1CCc2ccccc21, O=C(O)c1cc([N+](=O)[O-])ccc1Oc1cncc(Cl)c1, CCCN(CCC)CC(O)COc1ccccc1C(=O)Nc1ccccc1 (stereo not given), CCn1c(SCC(=O)N(c2ccccc2)c2ccccc2)nc2sc3c(c2c1=O)CCN(C)C3, Cc1cccc(CCNc2cc(C)nc3ncnn23)c1, COc1ccccc1N1CCN(C(=O)Nc2ccc3ccccc3c2)CC1, Oc1ccc(-c2cnccn2)cc1CNC1CCN(Cc2ccccc2)CC1, CC1(C)C2CCC1(C)C(NCc1ccccc1O)C2 (stereo not given), COc1ccc(OC)c(-c2ccc(O)c(CNCc3ccccc3OC)c2)c1, COc1cccc(CNC(=O)[C@@H]2CNC[C@H]2c2ccc(C(F)(F)F)cc2)c1, COc1ccc(CNC(=O)C2CNCC2c2ccc(C(F)(F)F)cc2)cc1 (stereo not given), CCCCCN1/C(=C\C=C\c2n(CC)c3cc(Cl)c(Cl)cc3[n+]2CCCCC)N(CC)c2cc(Cl)c(Cl)cc21, COc1ccc(-c2cc(C(=O)NCc3cccnc3)no2)cc1OC
